Experimental data reported in PubChem BioAssay.
Inconclusive results are not listed. Calls of active or inactive are those of the source. Unless noted, cut-off not given; nearly all actives show AC50 up to about 26 µM.

How the values were obtained:
[1] = growth inhibition of DIPG glioma cells, dose response, cell-based, SU-DIPG-XVII, MIPE5.0, CellTiter-Glo, qHTS (AID 1347060); conditions: SU-DIPG-XVII viability, CellTiter-Glo ATP luminescence;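 on AC50: cells exposed to compound for 48 hours before viability readout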
[2] = growth inhibition of DIPG glioma cells, dose response, cell-based, SU-DIPG-XIII, MIPE5.0, CellTiter-Glo, qHTS (AID 1347064; cut-off not given, nearly all actives have AC50 up to about 23 µM;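 on AC50: cells exposed to compound for 48 hours before the viability read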); conditions: SU-DIPG-XIII viability, CellTiter-Glo ATP luminescence
[3] = viability loss in pontine glioma line – cell-based, SU-DIPG-XXV, MIPE5.0, CellTiter-Glo, qHTS, dose response (AID 1347065); conditions: CellTiter-Glo ATP luminescence;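 further: cells exposed to compound for 48 hours before ATP readout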
[4] = JHH-DIPG-1 glioma cell viability, MIPE5.0 library, CellTiter-Glo luminescence, qHTS (AID 1347067); conditions: JHH-DIPG-1 glioma viability, CellTiter-Glo ATP luminescence;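 further: cells exposed to compound for 48 hours before readout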
[5] = SU-DIPG-XXV glioma cell viability, MIPE5.0 library, qHTS (AID 1347068; cut-off not given, nearly all actives have IC50 up to about 30 µM;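 on IC50: cells exposed to compound for 48 hours before viability readout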)
[6] = modifiers of HSF1 nuclear foci, imaging, Selleck Cancer Library (AID 1347162; in the data active means plate-normalised HSF1 focus index below about 0.46); conditions: human cells, at 10 µM; SSMD: measured here: HSF1 foci SSMD mean; cell count: measured here: cell number; plate-normalised HSF1 focus index: stronger effect = lower value
[7] = survival rescue of mitochondrial mutant cells in low glucose, primary screen, MELAS cybrids, Rieske KO mouse fibroblasts, CellTiter-Glo (AID 1508586;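 active means mean z-score across replicates of 1.96 or higher in either the MELAS or the Rieske mutant cell line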;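 further: z relative to plate mean and SD of compound and empty wells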)
[8] = hESC survival regulators, cell-based (AID 493140; call rule not given here;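 further: cells exposed to compounds for four days before counting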); conditions: human embryonic stem cell survival screen; stronger effect = higher value
[9] = liver-stage malaria parasite growth inhibition, primary screen, cell-based, HepG2, luciferase luminescence, HepG2 viability (AID 624349; in the data active means parasite load remaining mostly below about 12%, no sharp cut-off; inactive means mostly above about 10%;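 further: 100% = mean of DMSO negative control wells on the same plate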); conditions: P. berghei liver stage in HepG2, luciferase luminescence, concentration not given here; parasite load remaining: stronger effect = lower value; viability: measured here: HepG2 viability without parasites
[10] = LFS_MB_P medulloblastoma growth inhibition, cell-based, chromothripsis tumors, cisplatin or BGB combos (AID 1671449; in the data active means inhibition above about 80%;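 further: cells exposed for 96 hours; 0% = vehicle DMSO and 100% = killing by high DMSO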); conditions: LFS_MB_P medulloblastoma cells
[11] = HDN33 neuroblastoma growth inhibition, cell-based, chromothripsis tumors, cisplatin or BGB combos (AID 1671450; in the data active means inhibition above about 80%;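 further: cells exposed to compound for four days; 0% = vehicle DMSO and 100% = cell killing by high DMSO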); conditions: HDN33 neuroblastoma cells, stronger effect = higher value
[12] = ICB984 medulloblastoma cell growth inhibition, synergistic combos for chromothripsis tumors, cisplatin or BGB combos (AID 1671451; call rule not given here;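 further: cells exposed for 96 hours before readout; 0% = vehicle DMSO and 100% = killing by high DMSO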); conditions: ICB984 medulloblastoma cells, drug combinations, stronger effect = higher value
[13] = LFS_MB_1R medulloblastoma cell growth inhibition, synergistic combos for chromothripsis tumors, cisplatin or BGB combos (AID 1671452; in the data active means inhibition above about 80%;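 further: cells exposed for 96 hours before readout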); conditions: LFS_MB_1R medulloblastoma cells, stronger effect = higher value
[14] = HTB85 osteosarcoma cell growth inhibition, synergistic combos for chromothripsis tumors, BGB or cisplatin IC20 combos (AID 1671453; in the data active means inhibition above about 80%;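 further: cells exposed for 96 hours before readout; 0% = vehicle DMSO and 100% = high DMSO killing control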); conditions: HTB85 osteosarcoma cells, drug combinations, stronger effect = higher value
[15] = CRL2098 osteosarcoma cell growth inhibition, synergistic combos for chromothripsis tumors, BGB or cisplatin IC20 combos (AID 1671454; in the data active means inhibition above about 80%;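 further: cells exposed for 96 h before readout; 0% = vehicle DMSO and 100% = killing by high DMSO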); conditions: CRL2098 osteosarcoma cells, drug combinations, stronger effect = higher value
[16] = HD-MB03 medulloblastoma cell growth inhibition, synergistic combos for chromothripsis tumors, BGB or cisplatin IC20 combos (AID 1671455; in the data active means inhibition above about 83%;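 further: 0% = vehicle DMSO and 100% = high DMSO as cytotoxic control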); conditions: HD-MB03 medulloblastoma cells, stronger effect = higher value
[17] = UWB1.289 ovarian carcinoma cell growth inhibition, synergistic combos for chromothripsis tumors, BGB or cisplatin combos (AID 1671456; in the data active means inhibition above about 80%;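 further: cells exposed to compound for four days; 0% = vehicle DMSO and 100% = killing by high DMSO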); conditions: UWB1.289 ovarian carcinoma cells, stronger effect = higher value
[18] = LFS_MB_2R medulloblastoma cell growth inhibition, synergistic combos for chromothripsis tumors, cisplatin combos (AID 1671457; in the data active means inhibition above about 80%;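 further: cells exposed to compound for four days before readout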); conditions: LFS_MB_2R medulloblastoma cells, stronger effect = higher value
[19] = MDA-MB-436 breast carcinoma cell growth inhibition, synergistic combos for chromothripsis tumors, BGB or cisplatin combos (AID 1671458; call rule not given here;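 further: cells exposed for 96 hours; 0% = vehicle DMSO and 100% = killing by high DMSO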); conditions: MDA-MB-436 breast carcinoma growth inhibition, drug combinations, stronger effect = higher value
[20] = UWB1.289_BRCA1 ovarian cancer growth, cell-based, BGB or cisplatin combinations (AID 1671459; in the data active means inhibition above about 80%); conditions: UWB1.289 BRCA1 ovarian carcinoma, drug combinations, stronger effect = higher value
[21] = human astrocyte viability loss, single and combined drugs, cytotoxicity control for chromothriptic childhood tumor combination screen, cell-based, BGB or cisplatin IC20 combos (AID 1671460; in the data active means inhibition above about 80%;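 further: cells exposed to compounds for 96 hours before viability readout; 0% = vehicle and 100% = killing control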); conditions: Human astrocytes, drug combinations, stronger effect = higher value
[22] = growth inhibition of BT084 medulloblastoma cells, cell-based, ICGC_MB145, cisplatin and BGB IC40 combos (AID 1671461; in the data active means inhibition above about 80%;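 further: cells exposed to drugs for 96 hours; 0% = vehicle DMSO and 100% = high DMSO full killing control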); conditions: drug combinations, stronger effect = higher value
[23] = growth inhibition of RCMB18 medulloblastoma cells, cell-based, cisplatin and BGB IC40 combos (AID 1671462; in the data active means inhibition above about 80%;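 further: cells exposed to compound for four days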); conditions: stronger effect = higher value
[24] = growth inhibition of CRL1545 osteosarcoma cells, cell-based, cisplatin and BGB IC20 combos (AID 1671464; in the data active means inhibition above about 80%;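 further: cells exposed to compound for 96 hours before readout; 0% = vehicle DMSO and 100% = high DMSO killing control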); conditions: stronger effect = higher value
[25] = measured here: combination with BGB IC40, at 0.05 µM
[26] = measured here: with BGB IC20 combination, at 0.5 µM
[27] = measured here: with cisplatin IC20 combination, at 0.5 µM
[28] = measured here: combination with cisplatin, at 0.5 µM
[29] = measured here: combination with cisplatin, at 5 µM

c1ccc2c(-c3cnn4cc(-c5ccc(N6CCNCC6)cc5)cnc34)ccnc2c1
AC50 [1]: 3.32 µM (active) | AC50 [2]: 5.25 µM (active) | AC50 [3]: 2.63 µM (active) | AC50 [4]: 2.63 µM (active) | IC50 [5]: 5.9 µM (active) | SSMD [6]: -18.9 | cell count [6]: 2900 | plate-normalised HSF1 focus index [6]: 0.0271 (active)

CC(C)C(=O)OCC(=O)[C@@]12O[C@H](C3CCCCC3)O[C@@H]1C[C@H]1[C@@H]3CCC4=CC(=O)C=C[C@]4(C)[C@H]3[C@@H](O)C[C@@]12C
AC50 [1]: 13.2 µM (active) | AC50 [2]: 13.2 µM (active) | AC50 [3]: 8.33 µM (active) | AC50 [4]: 2.95 µM (active) | IC50 [5]: 14.8 µM (active) | z-score ([7]; MELAS cybrid survival, CellTiter-Glo 48 h, stronger effect = higher value): -0.376 (inactive) | z-score ([7]; Rieske KO mouse fibroblast survival, CellTiter-Glo 72 h): 1.73

COc1ccc(S(=O)(=O)N(CCO)c2ccccc2CN(C)C/C=C/c2ccc(Cl)cc2)cc1
survival [8]: 106 (inactive) | parasite load remaining [9]: 32.7% (inactive) | viability [9]: 64.7% | AC50 [1]: 18.6 µM (active) | AC50 [2]: 7.42 µM (active) | AC50 [3]: 16.6 µM (active) | AC50 [4]: 10.5 µM (active) | IC50 [5]: 18.6 µM (active)

COc1ccc(C(=O)C2CCN(CC(=O)N(Cc3nc4c(c(=O)[nH]3)COCC4)CC3CC3)CC2)cc1
outcome [1]: inactive | outcome [2]: inactive | outcome [3]: inactive | outcome [4]: inactive | outcome [5]: inactive | inhibition ([10]; at 0.5 µM, stronger effect = higher value): -26.8% (inactive) | inhibition ([10]; measured here: combination with BGB IC20, at 0.005 µM): -22.7% | inhibition ([10]; measured here: combination with BGB IC40, at 0.005 µM): -42.7% | inhibition [10, 25]: -55.1% | inhibition ([10]; measured here: combination with cisplatin, at 0.5 µM, stronger effect = higher value): -22.8% | inhibition ([10]; measured here: combination with cisplatin, at 5 µM, stronger effect = higher value): -44.7% | inhibition ([11]; BGB combo, at 5 µM): -14.7% | inhibition ([11]; at 0.5 µM): 19.2% (inactive) | inhibition ([11]; cisplatin combo, at 5 µM): 9.88% | inhibition [11, 26]: 15.5% | inhibition [11, 27]: 24.9% | inhibition ([11]; single agent, at 5 µM): 15.7% | inhibition ([12]; BGB IC20 combo, at 0.005 µM): -9.62% | inhibition ([12]; BGB IC40 combo, at 0.005 µM): -29.7% | inhibition ([12]; BGB IC40 combo, at 0.05 µM): -4.73% | inhibition ([12]; at 0.5 µM): -22.8% (inactive) | inhibition ([12]; cisplatin combo, at 0.05 µM): -10.1% | inhibition ([12]; cisplatin combo, at 0.5 µM): -15% | inhibition ([12]; cisplatin combo, at 5 µM): -26% | inhibition ([12]; measured here: 5 uM single agent, at 5 µM): -16% | inhibition ([13]; at 0.5 µM): -33% (inactive) | inhibition [13, 25]: -55.7% | inhibition [13, 28]: -42.4% | inhibition [13, 29]: -67.1% | inhibition ([14]; at 0.5 µM): 14.2% (inactive) | inhibition ([14]; measured here: with BGB IC20, at 0.5 µM): 33.7% | inhibition ([14]; measured here: with BGB IC20, at 5 µM): 10.5% | inhibition ([14]; measured here: with cisplatin IC20, at 0.5 µM): -3.3% | inhibition ([14]; measured here: with cisplatin IC20, at 5 µM): 4.94% | inhibition ([14]; single agent, at 5 µM): 15.4% | inhibition ([15]; at 0.5 µM): -25.5% (inactive) | inhibition ([15]; measured here: combination with BGB at IC20, at 0.5 µM): -15.2% | inhibition ([15]; measured here: combination with cisplatin at IC20, at 0.5 µM): -29.9% | inhibition ([16]; at 0.5 µM): -6.43% (inactive) | inhibition ([16]; measured here: combo with BGB at IC20, at 0.5 µM): -11.5% | inhibition ([16]; measured here: combo with cisplatin at IC20, at 0.5 µM): -4.57% | inhibition ([17]; at 0.5 µM): 0.15% (inactive) | inhibition ([17]; measured here: inhibition with BGB combination, at 0.05 µM): -7.89% | inhibition ([17]; measured here: inhibition with cisplatin combination, at 0.05 µM): -13.7% | inhibition ([18]; at 0.5 µM): -24% (inactive) | inhibition [18, 28]: -29.2% | inhibition [18, 29]: -37.9% | inhibition ([19]; at 0.5 µM): -12.3% (inactive) | inhibition ([19]; measured here: BGB combination, at 0.5 µM): -9.1% | inhibition ([19]; measured here: BGB combination, at 5 µM): -21.6% | inhibition ([19]; measured here: cisplatin combination, at 0.5 µM): -32.8% | inhibition ([19]; measured here: cisplatin combination, at 5 µM): -17.8% | inhibition ([20]; BGB combination, concentration series, at 5 µM): 1.7% | inhibition ([20]; at 0.5 µM): -0.47% (inactive) | inhibition ([20]; cisplatin combination, concentration series, at 5 µM): 18.5% | inhibition ([21]; at 0.5 µM): 48.9% (inactive) | inhibition ([21]; measured here: combo with BGB IC20, at 0.5 µM): 45.3% | inhibition ([21]; measured here: combo with cisplatin IC20, at 0.5 µM): 49.7% | inhibition ([22]; at 0.5 µM): -24.2% (inactive) | inhibition ([22]; cisplatin combination, at 0.5 µM): -30.1% | inhibition ([22]; cisplatin combination, at 5 µM): -190% | inhibition ([22]; measured here: BGB IC40 combination 0.05 uM, at 0.05 µM): -40% | inhibition ([22]; single agent, at 5 µM): -16.6% | inhibition ([23]; at 0.5 µM): -19.3% (inactive) | inhibition ([23]; cisplatin combo, at 5 µM): -12.1% | inhibition ([23]; measured here: BGB IC40 combination, at 0.05 µM): -3.95% | inhibition [23, 28]: -13.9% | inhibition ([23]; single agent, at 5 µM): 8.88% | inhibition ([24]; at 0.5 µM): 9.43% (inactive) | inhibition [24, 26]: 5.59% | inhibition [24, 27]: 9.92% | inhibition ([24]; single agent, at 0.05 µM): -39.6% | inhibition ([24]; single agent, at 5 µM): -10.3%
